Assay: plasmodial surface anion channel blockers, osmotic lysis – cell-based, P. falciparum Indochina, OD700, 18 h, primary screen (AID 1157)
Conditions: P. falciparum Indochina infected erythrocytes, osmotic lysis OD700, 18 h; higher = more signal, called active from +8 up or from −8 down

z-score, inactive:
CCN(CC)c1ccc(N2CC=CC34O[C@@H]5/C=C\CCCOC(=O)C5[C@H]3C(=O)N(CCCCCO)[C@@H]4C2=O)cc1 (stereo partly specified) -0.28
COC(=O)[C@@]1(Cc2ccc(F)cc2)[C@H]2c3cc(C(=O)N(C)C)n(CCSCCO)c3C[C@H]2CN1C(=O)c1ccccc1 0.397
C=CCNC(=O)[C@@H]1[C@H]2C(=O)O[C@H](c3ccccc3)[C@H](c3ccccc3)N2[C@H](c2ccc(O)cc2)[C@@]12C(=O)Nc1ccc(C#CCCO)cc12 -1.86
COC(=O)C(CC#Cc1ccc2c(c1)[C@]1(C(=O)N2)[C@H](c2ccccc2OCCO)N2[C@H](c3ccccc3)[C@H](c3ccccc3)OC(=O)[C@H]2[C@@H]1C(=O)Nc1nc2ccccc2s1)C(=O)OC 1.77
COC(=O)[C@@]1(Cc2ccc(OC)cc2)[C@H]2c3cc(C(=O)N4CCCC4)n(CCc4ccc(O)c(OC)c4)c3C[C@H]2CN1C(=O)c1ccccc1 0.594
CCOC(=O)C[C@H]1[C@H](OC(=O)c2ccccc2-c2ccccc2)[C@@H](NC(=O)c2ccccc2)c2cc(OCCCO)ccc2N1C(=O)Cc1ccc(OC)cc1 0.109
C=C(/C(=C/C[C@@H](OC(=O)c1ccncc1)c1ccccc1OCCO)c1cnc2ccccc2c1)C(C)C 1.44
COCCOC(=O)N1C(=O)[C@@]2(c3cc(C#CCC(C(=O)OC)C(=O)OC)ccc31)[C@H](C(=O)N1CCCCCCC1)[C@H]1C(=O)O[C@H](c3ccccc3)[C@H](c3ccccc3)N1[C@@H]2c1ccc(O)cc1 0.336
NC(=O)NCC#Cc1ccc2c(c1)[C@]1(C(=O)N2)[C@H](c2ccc(OCCO)cc2)N2[C@H](c3ccccc3)[C@H](c3ccccc3)OC(=O)[C@H]2[C@@H]1C(=O)N1CCCCCCC1 0.565
C=C(CCCC)/C(=C/C[C@H](OC(=O)c1ccncc1)c1ccc(CO)o1)c1cc(C(=O)OC)ccc1OC 0.332
O=C1N(CCS(=O)(=O)c2ccccc2)Cc2ccccc2C[C@@]12COC(c1ccc(OCCCO)cc1)=N2 2.14
C[N+](C)(C)CCCCNC(=O)[C@H]1C[C@H]2C(=O)NCC(=O)N2[C@H]1c1ccc(O)cc1 0.0564
CC(C)N1C(=O)c2ccccc2[C@](C)(C(=O)O)[C@@H]1c1ccc(CO)cc1 0.352
C[N+](C)(C)CCCCCCNC(=O)[C@@H]1C[C@@H]2C(=O)NCC(=O)N2[C@@H]1c1ccc(O)cc1 -0.238
COCCCNC(=O)[C@@]1(Cc2ccccc2CN=[N+]=[N-])N=C(c2ccc(OCCCO)cc2)O[C@H]1c1ccccc1N=[N+]=[N-] 3.1
COC(=O)[C@@]1(Cc2ccc(OC)cc2)[C@H]2c3cc(C(=O)N(C)C)n(CCF)c3C[C@H]2CN1C(=O)c1ccccc1 1.06
C=CCNC(=O)[C@H]1[C@@H]2C(=O)O[C@@H](c3ccccc3)[C@@H](c3ccccc3)N2[C@@H](c2ccc(OCCO)cc2)[C@]12C(=O)N(C(=O)OCCOC)c1ccc(C#CC3=CCCCC3)cc12 0.948
O=C1C2C=CC(C(O)c3cccc4ccccc34)N(Nc3ccccc3)C2C(=O)N1c1ccccc1 (stereo unspecified) 1.41
COc1ccc(C#Cc2ccc3c(c2)[C@]2(C(=O)N3)[C@H](C(=O)O)[C@H]3C(=O)O[C@H](c4ccccc4)[C@H](c4ccccc4)N3[C@@H]2c2ccc(OCCO)cc2)cc1 -0.097
C=CCOC(=O)[C@H]1[C@@H]2C(=O)O[C@@H](c3ccccc3)[C@@H](c3ccccc3)N2[C@@H](c2ccc(OCCOC(=O)[C@H]3C[C@H]4C(=O)N[C@@H](CCCCN(C)C)C(=O)N4[C@H]3c3ccc(O)cc3)cc2)[C@]12C(=O)Nc1ccccc12 0.522
COC(=O)[C@@]1(Cc2ccccc2)[C@H]2c3cc(C(=O)N(C)C)n(Cc4ccccn4)c3C[C@H]2CN1C(=O)c1ccccc1 0.544

From PubChem BioAssay
